# Assay results: PubChem BioAssay (NCATS)
# Results filed as inconclusive are left out. Unmarked numbers belong to inactive results. Calls of active or inactive are those of the source. Calls come from the whole dose curve; as a rule, active = well fitted inhibition curve with a large enough effect; inconclusive = small, poorly fitted or top-dose-only effect; inactive = no such curve, though single readings can be large or run the other way.
# Assay: qHTS for Inhibitors of ATXN expression: Validation (AID 588378); note: nearly all actives have a fitted effect of over 75% in size
# Conditions: cell-based ATXN2 expression reporter assay, luminescence; series mostly up to 57.1 µM; activity change, negative = inhibition: at the top concentration
# Source text: Spinocerebellar ataxia type 2 (SCA2) is a multisystem neurodegenerative disease caused by a dominantly-acting mutation leading to expansion of a polyQ domain in the ataxin-2 protein (ATXN2). SCA2 patients develop progressive ataxia and later lose function in other neuronal systems. Prominent parkinsonian signs develop in some patients. Similar to many neurodegenerative disorders, no symptomatic or disease-modifying treatments are known.
# The primary objective of project is to identify compounds inhibiting ATXN2 expression and to test them for efficacy in SCA2 mouse models. To this end, in a collaboration between Dr. Daniel Scoles and scientists at NCGC, a cell-based assay adapted to high-throughput screening has been developed to screen the NIH Molecular Libraries Small Molecule Repository (MLSMR).
# NIH Chemical Genomics Center [NCGC]
# NIH Molecular Libraries Probe Centers Network [MLPCN]
# Assay Submitter (PI): Stefan Pulst and Daniel Scoles, University of Utah
# 4 ul of HEK293-ATXN2-FFLuc cell suspension (TBD cells/microL in phenol-red free DMEM) are dispensed into Greiner white solid bottom 1536-well assay plates, yielding a final well density of TBD cells/well. Plates are incubated for 2 hrs at 37 degrees C in 5% humidified CO2 to allow cell attachment. Compounds are then transferred via Kalypsys pin tool equipped with 1536-pin array (10nl slotted pins, V&P Scientific, San Diego, CA). In addition, duplicate serial dilutions of the control compounds ChemBridge 5553825, a previously identified ATXN2 expression inhibitor, and a known luciferase inhibitor, are pin-transferred. After incubation at 37 degrees C in 5% humidified CO2 for 24 hrs, CellTiter-Fluor reagent (1 ul) (Promega, Madison, WI) is then added and plates are incubated for 30 minutes, before being transferred to a ViewLux high-throughput CCD imager (PerkinElmer), wherein single end-point fluorescence measurements are acquired using the 405 nm excitation/525 nm emission filter set to assess cell viability. Next, Bright-Glo luciferase substrate detection reagent (3 ul) (Promega, Madison, WI) is added to each well and incubated for an additional 5 minutes. Luminescence is then measured on the ViewLux imager equipped with a clear emission filter using a 2 sec exposure.
# % is set by controls: 0 for no effect and ±100 for the full control effect; potency is the fitted concentration of half-maximal effect.
Compound,"activity change, negative = inhibition [%]",Potency
NCCCCCC(=O)O,13.6,
COc1cc2nc(N3CCN(C(=O)C4COc5ccccc5O4)CC3)nc(N)c2cc1OC (stereo not given),-27.3,
Cc1cnc(C(=O)NCCc2ccc(S(=O)(=O)NC(=O)NC3CCCCC3)cc2)cn1,-7.72,
CC(COc1ccccc1)N(CCCl)Cc1ccccc1 (stereo not given),-17.3,
CCC1(C)CC(=O)NC1=O (stereo not given),-8.41,
CC[N+](CC)(CC)CCOc1cccc(OCC[N+](CC)(CC)CC)c1OCC[N+](CC)(CC)CC,-10.9,
O=C(C1CCCCC1)N1CC(=O)N2CCc3ccccc3C2C1 (stereo not given),-13.6,
Cc1ccccc1N1C(=O)c2cc(S(N)(=O)=O)c(Cl)cc2NC1C (stereo not given),-10.8,
NC(=O)OCC(COC(N)=O)c1ccccc1,0.0622,
COc1nc(C)nc(Cl)c1NC1=NCCN1,5.74,
COC(=O)Nc1nc2ccc(C(=O)c3cccs3)cc2[nH]1,6.89,
CN1C2CCC1CC(OC(=O)C(CO)c1ccccc1)C2 (stereo not given),,inactive
Cc1cn([C@H]2C=C[C@@H](CO)O2)c(=O)[nH]c1=O,5.19,
CCOC(=O)c1ncn2c1CN(C)C(=O)c1cc(F)ccc1-2,6.39,
CC(C)NCC(O)COc1ccc(CCOCC2CC2)cc1 (stereo not given),-19.6,
COc1ccc2c(c1)c(CC(=O)O)c(C)n2C(=O)c1ccc(Cl)cc1,-9.37,
Cn1ccc2cc3c(cc21)CCN3C(=O)Nc1cccnc1,79.7,
CCC1(c2ccccc2)C(=O)NCNC1=O,-19.4,
O=C(CCCN1CCC(O)(c2ccc(Cl)cc2)CC1)c1ccc(F)cc1,-20.5,
NC(CO)C(=O)NNCc1ccc(O)c(O)c1O (stereo not given),-19.5,

Compound,"activity change, negative = inhibition [%]",Potency
Clc1ccc(C(c2ccccc2Cl)C(Cl)Cl)cc1 (stereo not given),-29.2,
N[C@@H](Cc1c[nH]c2ccc(O)cc12)C(=O)O,-9.85,
Clc1ccccc1C(c1ccccc1)(c1ccccc1)n1ccnc1,,25.1 µM (active)
CCOC(=O)C(C)(C)Oc1ccc(Cl)cc1,-4.45,
Cn1c(=O)c2[nH]cnc2n(C)c1=O,-4.44,
O=C(Nc1ccc([N+](=O)[O-])cc1Cl)c1cc(Cl)ccc1O,-44.9,
NCCc1cnc[nH]1,-4.43,
CC(C)Cc1ccc(C(C)C(=O)O)cc1 (stereo not given),-11.7,
COc1cc2nc(N(C)CCCNC(=O)C3CCCO3)nc(N)c2cc1OC (stereo not given),-13.5,
Nc1ccn([C@H]2CC[C@@H](CO)O2)c(=O)n1,-5.96,
Cc1ccc(C(=O)Nc2ccc(S(=O)(=O)O)c3cc(S(=O)(=O)O)cc(S(=O)(=O)O)c23)cc1NC(=O)c1cccc(NC(=O)Nc2cccc(C(=O)Nc3cc(C(=O)Nc4ccc(S(=O)(=O)O)c5cc(S(=O)(=O)O)cc(S(=O)(=O)O)c45)ccc3C)c2)c1,-20.9,
COc1ccc2[nH]cc(CCNC(C)=O)c2c1,9.38,
Nc1nc2c(ncn2COC(CO)CO)c(=O)[nH]1,-17,
COc1ccc(C2CNC(=O)C2)cc1OC1CCCC1 (stereo not given),-17.2,
Cn1cnc2c1c(=O)[nH]c(=O)n2C,-3.64,
CC12CC3CC(C)(C1)CC(N)(C3)C2,-27,
CCOC(=O)Nc1ccc(NCc2ccc(F)cc2)nc1N,-20.6,
NCCS(=O)(=O)O,2.89,
Clc1ccc2nsnc2c1NC1=NCCN1,-1.51,
C[C@H]1c2cccc(O)c2C(O)=C2C(=O)[C@]3(O)C(O)=C(C(N)=O)C(=O)[C@@H](N(C)C)[C@@H]3[C@@H](O)[C@@H]21,10.2,
